IL2 activator = qHTS of IL-2 Activators. IL-2 activation reporter assay, cell-based qHTS; stimulated with anti-CD3/CD4/CD28 beads; in transgenic mouse T cells. activation, % (series mostly up to about 46 µM). 360,000 tested, 0.065% active. AID 652025, 2013; in the data active = activation above about 50%; inconclusive = mostly about 30% to 49%; also: 0% is about no effect
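Unstimulated transgenic mouse T cells; 60-min compound exposure; bead-based TCR/CD4/CD28 stimulation; 18 h culture, 37 degrees C; dual fluorescence (EGFP, DsRed) plate cytometry.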
12-LOX inh = Primary qHTS assay for inhibitors of human arachidonate 12S-lipoxygenase (ALOX12): Round 2 | Polyunsaturated fatty acid lipoxygenase ALOX12 (Homo sapiens), P18054 | purified 12hLO, xylenol orange hydroperoxide absorbance | Potency, µM (top dose mostly 108 µM), for inactives: top-dose activity change, negative = inhibition, most hits filed as inhibitors | 580,000 tested, 1.1% active | AID 1671190, 2021; also: potency is read from the fitted curve at half-maximal effect; % is scaled to controls: 0 for no effect and ±100 for the full control effect
Target sequence (P18054 whole entry, looked up): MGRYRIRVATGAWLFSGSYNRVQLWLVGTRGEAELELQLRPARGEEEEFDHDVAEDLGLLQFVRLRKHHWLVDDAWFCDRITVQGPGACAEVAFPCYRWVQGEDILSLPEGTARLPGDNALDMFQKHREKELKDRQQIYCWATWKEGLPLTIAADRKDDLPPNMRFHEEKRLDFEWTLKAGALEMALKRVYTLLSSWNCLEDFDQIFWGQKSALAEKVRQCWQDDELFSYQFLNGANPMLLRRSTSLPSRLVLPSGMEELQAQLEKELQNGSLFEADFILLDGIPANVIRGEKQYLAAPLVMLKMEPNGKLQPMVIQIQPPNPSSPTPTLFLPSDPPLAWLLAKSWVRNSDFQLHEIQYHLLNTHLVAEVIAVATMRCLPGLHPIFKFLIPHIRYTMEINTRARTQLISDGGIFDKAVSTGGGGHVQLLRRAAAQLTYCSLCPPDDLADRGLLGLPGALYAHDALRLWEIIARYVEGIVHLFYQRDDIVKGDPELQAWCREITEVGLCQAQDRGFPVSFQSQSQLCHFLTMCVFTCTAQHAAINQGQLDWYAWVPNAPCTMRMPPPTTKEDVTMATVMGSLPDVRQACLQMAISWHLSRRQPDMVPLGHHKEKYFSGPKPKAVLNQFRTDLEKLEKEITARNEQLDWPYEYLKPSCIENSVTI
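Hydroperoxide product was detected by ferrous iron/xylenol orange as the 573 to 405 nm absorbance ratio. Arachidonic acid at 40 uM (final) was turned over for 30 min at room temperature by 150 nM human 12hLO, pH 7.0 Hepes buffer, after 15 min compound preincubation.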
Nrf2 ARE act = qHTS of Nrf2 Activators; AID 624171, 2012; 410,000 tested, 0.31% active; AREc32 ARE-luciferase reporter (MCF7-derived line), luminescence, 24 h; Potency, µM (highest dose often 46.1 µM), for the others: at the top dose activation, actives largely listed as activators; also: potency is read from the fitted curve at half-maximal effect; % of control where 0% means no effect; nearly all actives have a fitted effect of over 65% in size
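AREc32_Fluc, 1000 cells/well, OPTI-MEM + 5% FBS, o/n 37 deg C 5% CO2; 23 nL cpd by pin tool, 24 hr; Steady-Glo 30 min RT, luminescence.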
a7 integrin act = qHTS for Activators of Integrin-Mediated Alleviation for Muscular Dystrophy | 350,000 tested, 0.064% active | Potency, µM (top dose mostly 38.3 µM), inactives show top-dose activation, hits mostly activators | alpha7betagal myoblasts, beta-gal FDG fluorescence, 48 h;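 also: potency is read from the fitted curve at half-maximal effect; 100% = response of the positive control SU9516; nearly all actives have a fitted effect of over 60% in size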
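Alpha7betagal+/- myoblasts (passage 13) were plated 16-24 hr, then exposed to compounds (1:260 dilution of DMSO stock) for 48 hours at 37C. After MPER lysis, β-galactosidase reporter activity was read as FDG fluorescence (ex 480/em 540) after 30 minutes.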
uPA surface inh = qHTS for Inhibitors of Cell Surface uPA Generation; 330,000 tested, 0.31% active; cell surface uPA generation assay, qHTS; AID 540303, 2011; Potency, µM (doses to about 38.3 µM), inactives show top-dose activity change, negative = inhibition, actives largely listed as inhibitors; active = well fitted inhibition curve with a large enough effect; inconclusive = small, poorly fitted or top-dose-only effect; inactive = no such curve, though single readings can be large or run the other way; tested in mouse RAW 264.7 cells; also: potency is read from the fitted curve at half-maximal effect; % is scaled to controls: 0 for no effect and ±100 for the full control effect; nearly all actives have a fitted effect of over 55% in size
* = called active by the depositor; ? = inconclusive; nt = no result shown; ! = a repeat was not active; [ ] = dose if it differs, or a comment. The list is not random: actives were taken first. Their share in the collection is about 1.5%. Unless noted, calls follow the shape of the dose curve; as a rule, active = well fitted curve in the direction sought with a large enough effect; inconclusive = small, poorly fitted or top-dose-only effect, or another doubt; inactive = no such curve, though single readings can be large; an effect the other way counts as inactive or inconclusive.

SMILES | IL2 activator | 12-LOX inh | Nrf2 ARE act | a7 integrin act | uPA surface inh
COC(=O)c1ccn(Cc2cccc(Cl)c2)n1 | nt | -6% | nt | nt | nt
c1cncc(-c2ccc3ncnc(NC4CCNCC4)c3c2)c1 | nt | -23% | nt | nt | nt
CC1=C(C(=O)OCc2ccccc2)C(c2ccc(C(C)(C)C)cc2)NC(=O)N1CCCCCC(=O)O (configuration not stated) | 1 | 25µM* | 0% | 20% | ?
COc1ccc(-c2noc(CN(C(=O)c3ccc(Br)o3)C3CCCCC3)n2)cc1 | nt | 13% | nt | nt | nt
CNc1ccnc(-c2ccccc2OC)n1 | nt | 16µM* | nt | nt | nt
O=C1C2CC=C(Cl)CC2C(=O)N1CCc1ccccc1 (configuration not stated) | -1 | 10µM* | 3% | 27% | -5%
CC(=O)Nc1nc(CC(C)C)cc(-c2ccco2)c1C#N | -3 | 13µM* | ? | -19% | nt
Fc1ccc(OCCOC2CCNCC2)cc1 | nt | 7% | nt | nt | nt
CC(C)c1ccc(S(=O)(=O)/N=C2\C=C(NS(=O)(=O)c3ccccc3)C(=O)c3ccccc32)cc1 | 0 | 35µM* | 11% | -14% | 5%
COc1ccc(NC(=O)c2cc(-c3cccs3)on2)c(OC)c1 | 0 | -16% | 1.3µM* | 0% | 2%
COP(=O)(OC)c1nc(-c2cccs2)oc1NCc1ccccc1 | nt | -35% | nt | nt | nt
O=C(Nc1cccc(F)c1)N1CCC(OCCOc2cccnc2)CC1 | nt | 60% | nt | nt | nt
CN(C(=O)COC(=O)c1ccc([N+](=O)[O-])cc1N)c1ccccc1 | 77* | 4% | 3% | -478% | nt
CCCCCCCCc1ccc(C(=O)CCN(C)C)cc1 | nt | 13µM* | nt | nt | nt
O=C(CC(Nc1ccc(F)cc1)C(=O)O)c1ccccc1 (configuration not stated) | 1 | -22% | 20µM* | 0% | -5%
Cc1ccc(CC(=O)Nc2ccc(N(C)C)cc2)cc1 | nt | 20µM* | nt | nt | nt
CN1CCc2c(sc(NC(=O)c3ccc([N+](=O)[O-])o3)c2C(N)=O)C1 | -1 | -24% | -2% | -57% | -14%
O=C(C1CCCC1)N1CCC2(CC1)NC(=O)N(c1ccccc1)N2 | nt | 2.8µM* | nt | nt | nt
O=C(Nc1ccccc1)c1c2c(nc3ccccc13)CCCC2 | 1 | 11% | -1% | -21% | -3%
FC(F)(F)c1ccc2nc([C@H]3CCN(Cc4ccc(Cl)cc4)C3)[nH]c2c1 | nt | 32µM* | nt | nt | nt
COc1ccc(CCNC(=O)/C=C/c2ccco2)cc1OC | 0 | ? | 5% | -55% | -6%
O=c1c(Br)c(Br)cnn1-c1ccccc1 | -4 | -11% | ? | -73% | 2%
BrC(=C\c1ccccc1)/C=N/Nc1ccc2nncn2n1 | 0 | -12% | ? | -40% | -8%
O=c1c(-c2ccco2)[n+]([O-])c2ccccc2n1OCc1c(F)cccc1F | -5 | ? | 0.71µM* | 12% | 0%
Cc1ccc2oc(=O)n(CCC(=O)NC3CCCN(c4ncccn4)C3)c2c1 (configuration not stated) | nt | 45% | nt | nt | nt
SMILES | IL2 activator | 12-LOX inh | Nrf2 ARE act | a7 integrin act | uPA surface inh
CC(=O)c1c(C)oc2c(Br)cc(NS(=O)(=O)c3ccc(Br)cc3)cc12 | nt | 45µM* | -1% | nt | nt
CCC(C)NC(=O)N1CCC2(CC1)NC(=O)c1ccccc1O2 (configuration not stated) | nt | 13% | nt | nt | nt
Cc1ccn2c(-c3csc(NCc4ccccc4)n3)c(C)nc2c1 | -1 | 11µM* | 6% | -56% | -12%
CCOC(=O)C1=CN(CC(=O)Nc2cccc(C)c2)S(=O)(=O)N=C1C | nt | 9% | nt | nt | nt
C/C(=N/Nc1ccccc1)c1ccc([N+](=O)[O-])cc1 | nt | 1.6µM* | nt | nt | nt
NC(=S)N/N=C/c1ccccc1[N+](=O)[O-] | 5 | 35µM* | 0% | -3% | -2%
COC(=O)C1=CC(=O)C=C(OC)[C@@]12Oc1cc(C)cc(OC)c1C2=O | nt | 4.5µM* | nt | nt | nt
O=C(NC(=S)NCCC1=CCCCC1)c1ccccc1Br | -1 | 16µM* | 6% | 17% | 3%
CCc1cccc(NC(=O)Cn2c(N3CCc4ccccc4C3)nc(C)cc2=O)c1 | nt | -9% | nt | nt | nt
O=C(c1ccccc1)C1OC1C(=O)c1ccccc1 (configuration not stated) | -1 | ? | 13µM* | -34% | -13%
CC1(C)CC(=O)c2sc(NC(=O)c3ccco3)nc2C1 | -4 | -6% | ? | 17% | 10µM*
COc1ccc(Br)cc1C[N+]1(C)CCCCC1 | nt | 16µM* | nt | nt | nt
CC(=O)N1N=C(c2ccc(Br)cc2)CC1c1ccc(Br)cc1 (configuration not stated) | -2 | ? | 4% | -4% | nt
CS(=O)(=O)N1CCN(c2ccccc2NC(=S)NC(=O)c2cccs2)CC1 | 0 | 35µM* | 3% | -18% | -1%
O=C(c1ccccc1)N1CCN2C(=O)N(Cc3ccc(F)cc3)C[C@H]2C1 | nt | 22%[176 µM] | nt | nt | nt
Cc1cc(C)cc(N(CCC#N)C(=O)CN(C)CC(=O)Nc2ccccc2Cl)c1 | nt | -6% | nt | nt | nt
Cc1c(/C=N/Nc2ccc(F)cc2)c(O)n(C)c(=O)c1C#N | 0 | -17% | 5% | 7.1µM* | 11%
COc1ccc2[nH]c(=O)c(-c3nnn(-c4ccc(F)cc4)n3)cc2c1 | 1 | 10µM* | -1% | 9% | -1%
Cc1ccc(-n2c3c(c(=O)[nH]c2=O)CN(Cc2ccco2)CN3)cc1C | nt | -7% | nt | nt | nt
CC(C)(C)N(CC#CCC(O)(c1ccccc1)c1ccccc1)CCO | 2 | 7.9µM* | 0% | 12% | 5%
COc1cccc([C@H]2Nc3ccc(S(=O)(=O)Nc4cc(C)ccc4C)cc3[C@H]3C=CC[C@H]32)c1 | nt | -27% | 4% | nt | nt
CC(C)Cn1c(C23CC4CC(CC(C4)C2)C3)n[nH]c1=S | 1 | 28µM* | 3% | -1% | 4%
CCNC(=O)N1CCCC1c1noc(CCC(=O)NCCC(C)C)n1 (configuration not stated) | nt | 40µM* | nt | nt | nt

High-throughput results (PubChem)
